Compound activity as filed in PubChem.
In the library only some 2.1% were active in any assay of this set; here they are far more common.
ugtP null kill: compounds lethal to S. aureus RN4220 ugtP deletion mutant. 0.54% of 330,000 active. OD600 growth, 16 h. growth inhibition, % (no concentration beside the values). AID 1259309; in the data active means growth inhibition above about 68%
PrP 5UTR inh: inhibition of PrP 5' UTR reporter expression | cell-based PrP 5' UTR mRNA reporter, plate reader | inhibition, % (test concentration not listed) | 0.35% of 340,000 active | AID 488862; in the data active means inhibition above about 52%
CCHF vOTU inh: blocks the CCHF virus ovarian tumor domain protease. CCHFV vOTU protease, Pep-AMC fluorescence. inhibition, % at 11.5 µM. 0.55% of 370,000 active. AID 651958; in the data active means inhibition above about 30%
PfHsp40 rescue: rescue of PfHsp40-mediated yeast toxicity | S. cerevisiae expressing PfHsp40, growth rescue, ATP luminescence | growth rescue, % at 12.5 µM | 0.68% of 340,000 active; in the data active means growth rescue above about 28%, passing the limit was not always enough; inconclusive means no clear call, values can overlap the other calls;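 further: yeast W303a lacking pdr1 and pdr3 grown in galactose medium; growth measured after three days at 30 °C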
PrPC surface inh: cell surface PrPC inhibition, primary TR-FRET screen. 0.43% of 370,000 active. AID 720596. inhibition, % at 13.8 µM. P04156. TR-FRET read-out; in the data active means inhibition above about 24%
RN4220 kill: kills Staphylococcus aureus RN4220. S. aureus RN4220 growth, OD600, 16 h. AID 1259311. inhibition, % (concentration not given with the values). 0.33% of 330,000 active; in the data active means inhibition above about 85%
PrPC confirm: cell surface PrPC inhibition, TR-FRET confirmation. shares compounds with PrPC surface inh. cell surface PrPC level. inhibition, % at 13.8 µM. 65% of 1,500 active; in the data active means inhibition above about 25%
LD9 tox: counter-screen for PrPc inhibitors: cytotoxicity in LD9 cells; shares compounds with PrPC surface inh; luminescence viability; inhibition, % at 13.8 µM; 29% of 1,500 active; in the data active means inhibition above about 9.5%
Of the large screens only hits and unclear results are named; the others gave an inactive call (follow-up assays come after a bar, where shown).

CCOc1ccc(Nc2nc(NCC3CCCO3)c3ccccc3n2)cc1 (stereo not drawn)	PrPC surface inh 34 | PrPC confirm 30 | LD9 tox 32
O=C(O)CSc1ccc2ccccc2n1	PrPC surface inh 58 | PrPC confirm 58 | LD9 tox inactive
COc1ccccc1C(=O)NC(=S)/C=C1/N(C)c2ccccc2C1(C)C	PrPC surface inh 29 | PrPC confirm 49 | LD9 tox 11
COC(=O)C1=C(c2ccccc2)CC2CCC1N2C(=O)N1CCC(C)CC1 (stereo not drawn)	none (no result: PrP 5UTR inh, CCHF vOTU inh, PfHsp40 rescue, PrPC surface inh)
O=C1C=C(Nc2ccc(O)cc2)C(=O)c2ccccc21	none
O=C1C(=O)N(CCCn2ccnc2)C(c2cccc(Br)c2)/C1=C(\O)c1ccc2c(c1)OCCO2 (stereo not drawn)	PrPC surface inh 30 | PrPC confirm 43 | LD9 tox inactive
COc1ccc(OCCC(=O)OCC(=O)Nc2cccc(S(=O)(=O)N3CCOCC3)c2)cc1	none
COc1cc(C=NNC(=O)C(C)Nc2n[nH]c(=O)[nH]c2=O)cc(OC)c1O (stereo not drawn)	none (no result: PrP 5UTR inh, CCHF vOTU inh, PfHsp40 rescue, PrPC surface inh)
CC(C)Nc1ncnc2ccc(Br)cc12	PrPC surface inh 25 | PrPC confirm 34 | LD9 tox inactive
CC(C)C(=O)N1CCN(c2ccc(NC(=O)c3ccc([N+](=O)[O-])o3)cc2Cl)CC1	PrPC surface inh 36 | PrPC confirm inactive | LD9 tox 98
COc1ccc(Cn2cccc(NC(=O)Nc3cccc(OC)c3)c2=O)cc1	PrPC surface inh 25 | PrPC confirm 29 | LD9 tox inactive
O=C(Nc1ccc2nc(-c3ccccc3)[nH]c2c1)c1ccco1	none
Nc1nc(-c2ccccc2)c(-c2ccccc2)s1	none
CC(=O)c1cccc(Nc2ncnc3ccc(Br)cc23)c1	none
CC(=O)c1ccc(Nc2ncnc3ccc(Br)cc23)cc1	none (no result: ugtP null kill, PrP 5UTR inh, PfHsp40 rescue, RN4220 kill)
CCOC(=O)CSc1ccc2ccccc2n1	PrPC surface inh 28 | PrPC confirm 61 | LD9 tox inactive
O=C(NN=Cc1cc(Cl)cc([N+](=O)[O-])c1O)c1ccc2c(c1)OCO2	none (no result: PrP 5UTR inh, CCHF vOTU inh, PfHsp40 rescue, PrPC surface inh)
CCCC(=O)Nc1ccc(C(=O)NNC(=S)NC(=O)c2ccc(Br)o2)cc1	PrPC surface inh 32 | PrPC confirm inactive | LD9 tox inactive
O=C1C(Nc2ccc(O)cc2)=C/C(=N/S(=O)(=O)c2cccs2)c2ccccc21	CCHF vOTU inh 108, PrPC surface inh 46 (no result: ugtP null kill, RN4220 kill) | PrPC confirm 59 | LD9 tox 99
O=S(=O)(Nc1ccc(Cc2ccncc2)cc1)c1ccc(Br)cc1	PrPC surface inh 36 | PrPC confirm 31 | LD9 tox inactive
C=Cc1cc2c(cc1O)CCC1C2CCC2(C)C(O)CCC12 (stereo not drawn)	PfHsp40 rescue inconclusive, PrPC surface inh 29 (no result: ugtP null kill, RN4220 kill) | PrPC confirm inactive | LD9 tox inactive
Cc1ccc(Cn2c(SCC(=O)N3CC(=O)Nc4ccccc43)nc3ccccc3c2=O)cc1	PrPC surface inh 29 | PrPC confirm 45 | LD9 tox inactive
C=C1C(=O)O[C@@H]2C[C@@H](C)[C@@H]3C=CC(=O)[C@@]3(C)[C@@H](OC(C)=O)[C@H]12	PrPC surface inh 95 (no result: ugtP null kill, PrP 5UTR inh, PfHsp40 rescue, RN4220 kill) | PrPC confirm 104 | LD9 tox 34
CS(=O)(=O)c1cccc(C(=O)Nc2cccc(-c3nc4ccccc4[nH]3)c2)c1	PrPC surface inh 129 | PrPC confirm inactive | LD9 tox 20
CC(C)c1c(C(=O)NN=Cc2cccc3ccccc23)nnn1-c1nonc1N	none (no result: PrP 5UTR inh, CCHF vOTU inh, PfHsp40 rescue, PrPC surface inh)
CCOC(=O)C1C2COc3ccc(Br)cc3C2N2C(=O)c3c(C)cc(C)cc3NC(=O)[C@@]12C (stereo partly drawn)	none (no result: PrP 5UTR inh, CCHF vOTU inh, PfHsp40 rescue, PrPC surface inh)
CC(=O)NC(c1ccccc1)c1cc(Cl)c2cccnc2c1O (stereo not drawn)	none
CC(C)Nc1nc(NC(C)C)nc(Oc2ccc(C=NO)cc2)n1	none (no result: PrP 5UTR inh, CCHF vOTU inh, PfHsp40 rescue, PrPC surface inh)
CC[C@@H]1CCC[C@@H](O)[C@@H](C)C(=O)O[C@H](C)[C@@H](C)C/C=C(C)/C(OC)=C\C(=O)N(C)C([C@@H](C)CC)C(=O)N(C)[C@@H](C(C)C)C(=O)N(C)[C@@H](COC)C(=O)N2CCC[C@H]2C(=O)N(C)[C@@H](C(C)C)C(=O)N2CCC[C@H]2C(=O)O1 (stereo partly drawn)	PrPC surface inh 41 (no result: ugtP null kill, PrP 5UTR inh, PfHsp40 rescue, RN4220 kill) | PrPC confirm 51 | LD9 tox 16
Cc1ccc(C(=O)NN=Cc2cccc(OC(=O)/C=C/c3ccco3)c2)cn1	none (no result: PrP 5UTR inh, CCHF vOTU inh, PfHsp40 rescue, PrPC surface inh)
C/C(N)=C(/C#N)C(=O)CSc1nc2ccccc2c(=O)n1Cc1ccc(C)cc1	PrPC surface inh 27 | PrPC confirm inactive | LD9 tox inactive
COc1ccc(C=NNC(=O)CN2CCN(Cc3ccccc3)CC2)cc1Br	none (no result: PrP 5UTR inh, CCHF vOTU inh, PfHsp40 rescue, PrPC surface inh)
CC(C)Oc1ccc(C(=O)/C=C2/C(=O)Nc3ccccc32)cc1	PrPC surface inh 34 | PrPC confirm inactive | LD9 tox inactive
Cc1ccc2nc(C)c(C(=O)NN=Cc3cccs3)cc2c1	none (no result: PrP 5UTR inh, CCHF vOTU inh, PfHsp40 rescue, PrPC surface inh)
Cc1nn(-c2ccccc2)c2c1C(c1ccc(O)c(O)c1)N1C(=N2)C(Nc2ccccc2)=Nc2ccccc21 (stereo not drawn)	none
O=C(Nc1cccc(-c2nc3ccccc3[nH]2)c1)c1cccc(NC(=O)c2ccco2)c1	PrPC surface inh 37 | PrPC confirm inactive | LD9 tox 18
O=C(Nc1ccccc1)c1ccc(Br)c(S(=O)(=O)Nc2cccnc2)c1	none
Cc1cc2nc(N)sc2cc1C	PrPC surface inh 36 | PrPC confirm inactive | LD9 tox inactive
COc1ccc(C=c2sc3nc(-c4ccccc4)c(-c4ccccc4)n3c2=O)cc1OC	none (no result: PrP 5UTR inh, CCHF vOTU inh, PfHsp40 rescue, PrPC surface inh)
COc1ccc(-c2[nH]ncc2N=Nc2cc(C)cc(C)c2)cc1	none
CNc1ncc(C(=O)c2ccc(Br)cc2)s1	PrPC surface inh 26 | PrPC confirm 46 | LD9 tox inactive
COCCN1C(=O)NC(c2ccco2)C(C(C)=O)=C1C (stereo not drawn)	none (no result: PrP 5UTR inh, CCHF vOTU inh, PfHsp40 rescue, PrPC surface inh)
Cn1nc(C(F)(F)F)c(/C=N/OC(=O)c2ccccc2Cl)c1SCc1ccccc1Cl	PrPC surface inh 70 (no result: ugtP null kill, RN4220 kill) | PrPC confirm 82 | LD9 tox inactive
COc1cc(C(=O)NNC(=O)c2cc(-c3ccccc3)n[nH]2)cc(OC)c1C	PrPC surface inh 26 (no result: ugtP null kill, RN4220 kill) | PrPC confirm inactive | LD9 tox inactive
CSCCC(Nc1ncnc2ccc(Br)cc12)C(=O)O (stereo not drawn)	PrPC surface inh 42 | PrPC confirm 104 | LD9 tox inactive
O=C(O)COc1ccccc1C=NNC(=O)c1cccc(S(=O)(=O)Nc2cccc(Cl)c2)c1	none (no result: PrP 5UTR inh, CCHF vOTU inh, PfHsp40 rescue, PrPC surface inh)
